Shown are actives, neighbours in structure and some others; about 20% of the full set was active somewhere.
HCMV antiviral: qHTS Assay for inhibitors of the human cytomegalovirus (HCMV); HFF cells, HCMV-luciferase reporter, 72 h; stronger effect = lower value; activity change, negative = inhibition, % at 57.5 µM; 410,000 tested, 4.5% active; in the data active means activity change below about -60%; inconclusive means no clear call, values can overlap the other calls; inactive means above about -39%; further: on the % scale 0 is the no-effect control and ±100 the full control effect
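Screen run at 2 compound doses on HFFs infected with reporter HCMV, MOI 1 PFU/cell. Luciferase activity from cell lysates at 72 h post infection gave inhibition relative to buffer-only and Salinomycin wells.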
Pf growth 48h: Primary qHTS for delayed death inhibitors of the malarial parasite plastid, 48 hour incubation; P. falciparum luciferase growth in erythrocytes, 48 h; Potency, µM (doses to about 28.7 µM), inactives show at the highest dose activity change, negative = inhibition, hits mostly inhibitors; 310,000 tested, 5.9% active; further: potency means the concentration at half of the fitted maximal effect; on the % scale 0 is the no-effect control and ±100 the full control effect
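First compound was added to culture medium, then infected red cells at 0.1% parasitemia and 2% hematocrit (final). After incubation at 37 C under 5% CO2, luciferase detection reagent was dispensed and light output recorded.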
Pf growth 96h: Primary qHTS for delayed death inhibitors of the malarial parasite plastid, 96 hour incubation. 320,000 tested, 6.9% active. Potency, µM (titrated, usually from 28.7 µM), without a hit: top-dose activity change, negative = inhibition, usual class: inhibitors. P. falciparum luciferase reporter growth, 96 h; further: potency means the concentration at half of the fitted maximal effect; on the % scale 0 is the no-effect control and ±100 the full control effect
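Erythrocytes infected with luciferase-expressing P. falciparum were dispensed at 2% hematocrit and 0.05% parasitemia (final), then incubated with compounds 96 hours at 37 C in 5% CO2. Luminescence after detection reagent addition reported growth.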
Shiga inhibitor: A qHTS for Small Molecule Inhibitors of Shiga Toxin | Vero cells, Shiga toxin protein synthesis inhibition reporter | inhibition, % at 38.7 µM | 290,000 tested, 9.2% active | AID 2315, 2010; in the data active means inhibition mostly above about 28%, no sharp cut-off; inactive means mostly below about 43%; further: 0% is about no effect
Cycloheximide cs: Cycloheximide Counterscreen for Small Molecule Inhibitors of Shiga Toxin. AID 2314, 2010. max response, %. 300,000 tested, 12% active. cell reporter, cycloheximide protein synthesis inhibition counterscreen; in the data active means max response mostly above about 13%, no sharp cut-off; inactive means mostly below about 14%; further: read at 38.3 µM for the half of the compounds with a filed dose; 0% is about no effect
* = called active by the depositor. Unless noted, the call rests on the fitted dose curve; in most records, active means well fitted inhibition curve with a large enough effect; inconclusive means small, poorly fitted or top-dose-only effect, or another doubt; inactive means no such curve, though single readings can be large or run the other way.

Screening COC(=O)c1[nH]c2ccc(C)cc2c1NC(=O)CN1CCN(c2ccccc2)CC1 returned HCMV antiviral -64.5*, Pf growth 48h 10.4µM*, Shiga inhibitor -8.7 and Cycloheximide cs 0.5.
Screening O=C(O)c1ccc(/C=C/c2nc3ccccc3c(=O)n2-c2ccc(Br)cc2)cc1 returned HCMV antiviral -16.9, Pf growth 48h inconclusive, Pf growth 96h 13.1µM*, Shiga inhibitor -11.5 and Cycloheximide cs -2.2.
COc1ccc(-n2nc(C(=O)NCC(=O)NCCCN3CCN(C)CC3)c3ccccc3c2=O)cc1 was read as HCMV antiviral -23.0, Pf growth 48h 4.5%, Pf growth 96h inconclusive, Shiga inhibitor -12.0 and Cycloheximide cs -7.8.
CCC(=O)Oc1ccc(-c2nc3ccccc3c(=O)o2)cc1 was read as HCMV antiviral 14.7.
Screening COc1ccc(C(OCC(O)CN(C)C2CCCCC2)c2ccc(OC)cc2)cc1 (centres undefined) returned HCMV antiviral -21.0, Pf growth 48h inconclusive, Pf growth 96h inconclusive, Shiga inhibitor -5.9 and Cycloheximide cs -5.1.
Screening CCCCn1c(NC(=O)c2ccccc2)nc2ccccc21 returned HCMV antiviral -27.2, Pf growth 48h inconclusive, Pf growth 96h 4.65µM*, Shiga inhibitor 4.0 and Cycloheximide cs 5.6.
`Cc1[nH]c2ccccc2c1/C=C/c1nc2ccccc2c(=O)n1-c1ccc([N+](=O)[O-])cc1` gave HCMV antiviral -2.6, Pf growth 48h inconclusive, Pf growth 96h inconclusive, Shiga inhibitor 22.7 and Cycloheximide cs -1.2.
Screening O=C(N/N=C/c1ccc(OCc2ccc(F)cc2)cc1)c1ccccc1 returned HCMV antiviral -11.6, Pf growth 48h 1.17µM*, Pf growth 96h -4.7%, Shiga inhibitor -9.4 and Cycloheximide cs -5.9.
For CCOc1ccc(-c2nnn(CC(=O)c3ccc4c(c3)OCCO4)n2)cc1 the results were HCMV antiviral -29.2, Pf growth 48h -14.4%, Pf growth 96h inconclusive, Shiga inhibitor 12.0 and Cycloheximide cs 10.6.
Screening COCC(C)NC(=O)c1cc(-c2ccc(O)cc2)on1 (centres undefined) returned HCMV antiviral 50.2, Pf growth 96h -0.3%, Shiga inhibitor 57.3 and Cycloheximide cs 35.9*.
O=S(=O)(Nc1ccc(-c2csc(-c3ccccc3)n2)cc1)c1ccccc1 was read as HCMV antiviral -17.3, Pf growth 48h 16.0%, Pf growth 96h 0.657µM*, Shiga inhibitor -4.5 and Cycloheximide cs 0.9.
Screening Cc1nc(SCC(=O)NC2CCS(=O)(=O)C2)c2c3c(sc2n1)CCCC3 (centres undefined) returned HCMV antiviral -20.1, Pf growth 48h 5.4% and Pf growth 96h -8.9%.
Screening O=C(CN1CCCc2ccccc21)NCc1ccccc1Cl returned HCMV antiviral 25.2, Pf growth 48h 31.3%, Pf growth 96h 3.6%, Shiga inhibitor 27.1 and Cycloheximide cs 11.8.
CCN1CCN(C(=O)c2ccc3c(c2)N(Cc2ccc(C)cc2)CCS3)CC1 was read as HCMV antiviral -84.6*, Pf growth 48h inconclusive, Pf growth 96h inconclusive, Shiga inhibitor -4.2 and Cycloheximide cs -4.4.
Screening O=C(NCCCc1ccccc1)Nc1ccccc1 returned HCMV antiviral -5.9, Pf growth 48h -15.9%, Pf growth 96h 91.1%, Shiga inhibitor 34.6 and Cycloheximide cs 19.3.
Screening COc1ccc(CN(CC(O)COc2cccc3[nH]cc(C)c23)C(C)(C)C)cc1 (centres undefined) returned HCMV antiviral inconclusive, Pf growth 48h inconclusive, Pf growth 96h inconclusive, Shiga inhibitor 2.3 and Cycloheximide cs 1.0.
For CCNCc1cc([N+](=O)[O-])ccc1OCC the results were HCMV antiviral -29.0, Pf growth 48h -6.2%, Pf growth 96h -3.9%, Shiga inhibitor -13.3 and Cycloheximide cs -2.0.
Screening COc1ccc(OCC(=O)Nc2ccc3oc(=O)ccc3c2)cc1 returned HCMV antiviral 12.3, Pf growth 48h inconclusive, Pf growth 96h 9.3%, Shiga inhibitor -15.3 and Cycloheximide cs -0.2.
For CCOC(=O)N1CCN(C(=O)CN(Cc2ccc(Cl)cc2)S(=O)(=O)c2ccccc2)CC1 the results were HCMV antiviral -31.3, Pf growth 48h 8.28µM*, Pf growth 96h inconclusive, Shiga inhibitor 19.6 and Cycloheximide cs -1.6.
`Cc1cccc(CN2CCc3c(OCC(=O)N4CCCc5ccccc54)cccc3C2=O)c1` gave HCMV antiviral -19.9, Pf growth 48h 11.7µM*, Pf growth 96h inconclusive, Shiga inhibitor 28.2 and Cycloheximide cs 14.2*.
`CN1CCN(CCCN2c3ccccc3Sc3ccc(Cl)cc32)CC1` gave HCMV antiviral -28.7, Pf growth 48h 9.28µM*, Pf growth 96h 9.28µM*, Shiga inhibitor -19.3 and Cycloheximide cs -5.3.

Screens from PubChem.
